IEC-6 tox-1: kills IEC-6 intestinal cells in KLF5 counter-screen. inhibition, % at 5 µM. 290,000 tested, 0.78% active. IEC-6 cytotoxicity, luminescence viability. AID 1825;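 further: 0% = plate median of test compound wells and 100% = cytotoxic reference compound wells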
Ba/F3 V617F tox: loss of viability in JAK2V617F-driven Ba/F3 cells | Ba/F3 EpoR-JAK2V617F viability, ATP luminescence | inhibition, % at 5.6 µM | 220,000 tested, 1.1% active | AID 1446;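 active means inhibition above the campaign mean plus 3 SD over all tested compounds, cut at about 24% in these data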;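 further: cytokine-independent growth of Ba/F3 cells driven by EpoR plus mutant JAK2; 0% = DMSO-treated cells and 100% = JAK inhibitor I control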
KLF5 inh: suppresses KLF5 promoter-driven expression | DLD-1 KLF5 promoter-luciferase reporter, luminescence | AID 1700 | inhibition, % at 5 µM | 290,000 tested, 0.23% active;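 active means inhibition above a per-plate limit of that plate's mean compound inhibition plus 3 SD, cut at about 60% in these data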;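 further: 0% = DMSO wells and 100% = LY294002 at 200 µM; higher means less KLF5 promoter-driven luciferase light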
APP transl inh: APP translation inhibition | SH-SY5Y APP 5'UTR-luciferase reporter, luminescence | inhibition, % at 2 µM | 190,000 tested, 0.82% active;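 active means inhibition above a set limit, derived from the sample mean plus 3 SD, cut at about 45% in these data; inconclusive means one replicate passes the limit while the other fails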
BaF3 parental: counter-screen for JAK2V617F inhibitors: parental Ba/F3 viability inhibitors; CellTiter-Glo ATP luminescence; inhibition, % at 5.6 µM; 220,000 tested, 1.1% active;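 active means inhibition above a per-campaign cutoff, the mean inhibition of all tested compounds plus 3 SD, cut at about 27% in these data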;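 further: 0% = DMSO wells and 100% = JAK Inhibitor I control wells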
aSyn 5UTR inh: 5' untranslated region of α-synuclein, MLPCN primary screen. alpha-synuclein 5'UTR reporter, inhibitor activity. 300,000 tested, 0.82% active. inhibition, % (tested at 7.5 µM); in the data active means inhibition above about 60%; inconclusive means no clear call, values can overlap the other calls;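 further: H4 neuroglioblastoma cells stably carrying SNCA 5'UTR luciferase fusion; 0% = DMSO wells and 100% = positive control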
KLF5 confirm: confirmation of KLF5 inhibitors. shares compounds with KLF5 inh. DLD-1 KLF5 promoter firefly luciferase reporter, luminescence. inhibition, % at 4 µM. 610 tested, 79% active. AID 1834;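 active means inhibition above a set limit taken from the earlier primary screen, cut at about 63% in these data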;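 further: 0% = DMSO wells and 100% = LY294002 at 200 µM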
IEC-6 tox-2: kills rat IEC-6 cells in KLF5 counter-screen | IEC-6 rat intestinal cells, viability luminescence | AID 1905 | 610 tested, 56% active | shares compounds with KLF5 inh | inhibition, % at 4 µM; in the data active means inhibition above about 23%;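 further: cells exposed to compounds for 48 hours before viability read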
IEC-6 cytotox cf: IEC-6 cytotoxicity, confirmation assay. shares compounds with IEC-6 tox-1. IEC-6 rat intestinal epithelial viability, luminescence. inhibition, % at 5 µM. 1,900 tested, 63% active;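 further: 0% = vehicle and 100% = reference cytotoxic drug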
Active calls of the source: *; ? = inconclusive; · = no result shown. Shown are actives, neighbours in structure and some others; about 2.2% of the full set was active somewhere. Unless noted, no stated cut-off is given here; in the data, active means inhibition above about 22%; inactive means the rest.

SMILES	IEC-6 tox-1	Ba/F3 V617F tox	KLF5 inh	APP transl inh	BaF3 parental	aSyn 5UTR inh	IEC-6 cytotox cf	others
COc1cccc(/C=N/NC(=O)c2c(C)nc3ccc(Cl)cn23)c1O	83*	·	93*	·	·	35	47*	KLF5 confirm=88*;IEC-6 tox-2=63*
O=C1CN(S(=O)(=O)c2ccc(Cl)cc2)c2ccccc2N1	-1	·	-7	·	·	10	·
COc1ccc(-n2ncc(C(=O)N3CCN(c4ccc(F)cc4)CC3)c2C)cc1	-6	-2	-15	·	-3	3	·
CCc1ccc(-c2nc(SCC(=O)N(CC)C3CCS(=O)(=O)C3)n[nH]2)cc1 (stereo not given)	·	·	·	·	·	-24	·
Cc1ccccc1S(=O)(=O)Cc1ccc(C(=O)NC2CCCCC2)o1	2	·	-18	·	·	-1	·
Cn1nc(-c2ccc(Cl)cc2)nc2c(=O)n(C)c(=O)nc1-2	98*	95*	91*	-13	85*	110*	78*	KLF5 confirm=113*;IEC-6 tox-2=63*
CCN(CC)CCNC(=O)c1ccc2c(c1NCCO)C(=O)c1ccccc1C2=O	100*	96*	107*	·	102*	96*	102*	KLF5 confirm=89*;IEC-6 tox-2=102*
O=C1c2cccc3cccc(c23)C(=O)N1Cc1cccnc1	4	4	9	·	-4	14	·
COc1ccc(CC(=O)NCc2ccc(-n3cccc3)cc2)cc1OC	76*	·	71*	·	·	64*	58*	KLF5 confirm=72*;IEC-6 tox-2=60*
COc1cc(C2C(C#N)=C(C)NC3=C2C(=O)c2ccccc23)cc(OC)c1OC (stereo not given)	94*	88*	78*	4	74*	·	·	KLF5 confirm=43;IEC-6 tox-2=45*
COc1ccc2c(c1)sc1nc(-c3ccccc3)cn12	76*	70*	72*	86*	69*	105*	55*	KLF5 confirm=103*;IEC-6 tox-2=70*
COc1cc(CC(=O)OCC(=O)c2ccc3c(c2)OCCO3)cc(OC)c1OC	88*	72*	42	94*	79*	100*	56*
C#Cc1ccc([C@@H]2C=C(C(=O)N3CCN(Cc4ccccc4)CC3)O[C@H](OCCCCO)C2)cc1	18	94*	66*	-18	88*	99*	·	KLF5 confirm=73*;IEC-6 tox-2=3
CCC[N+]1(CC#CCC(c2ccccc2)c2ccccc2)CCCCC1	15	·	23	·	·	3	·
CCCSc1ccc2nc(NC(=O)OC)[nH]c2c1	80*	78*	76*	92*	76*	18	56*	KLF5 confirm=48;IEC-6 tox-2=61*
CCOc1ccc(NC(=O)c2ccccn2)cc1	7	6	79*	-116	12	104*	·	KLF5 confirm=50;IEC-6 tox-2=11
CCOC(=O)COc1cccc2c(=O)n(CC(=O)NCc3ccccc3)ccc12	23*	73*	81*	·	68*	?	46*	KLF5 confirm=80*;IEC-6 tox-2=30*
Brc1ccc(C2=Nn3c(nnc3-c3n[nH]c4c3CCC4)SC2)cc1	77*	75*	67*	94*	81*	86*	59*	KLF5 confirm=67*;IEC-6 tox-2=63*
Nc1ccccc1NC1=CC(=O)CC(c2ccco2)C1 (stereo not given)	-1	0	-2	-36	3	3	·
O=C(NC1CC1)C1=C[C@H](c2csc3ccccc23)C[C@H](OCCCCO)O1	1	2	4	-13	-1	2	·
COC(=O)c1sccc1NC(=O)c1c(-c2ccccc2)noc1C	20	-3	9	-9	5	5	·
COc1ccccc1N1CCN(CCCn2c(=S)[nH]c3ccccc3c2=O)CC1	8	·	-24	·	·	-2	·
CC(=O)NC(c1ccccc1)c1cc(Cl)c2cccnc2c1O (stereo not given)	83*	·	89*	·	·	42	73*	KLF5 confirm=74*;IEC-6 tox-2=87*
COCCn1c(=NC(=O)c2ccc(S(=O)(=O)N3CCOCC3)cc2)sc2cc(S(N)(=O)=O)ccc21	6	·	-38	·	·	7	·
Cc1ccc2[nH]c(-c3cccc(F)c3)cc(=O)c2c1	91*	83*	62*	93*	83*	81*	57*	KLF5 confirm=73*;IEC-6 tox-2=59*
SMILES	IEC-6 tox-1	Ba/F3 V617F tox	KLF5 inh	APP transl inh	BaF3 parental	aSyn 5UTR inh	IEC-6 cytotox cf	others
COc1ccccc1C(=O)NNC(=O)c1cccc(C)c1	-2	·	-29	·	·	-139	·
O=C(Nc1ccccc1N1CCN(C(=O)c2ccccc2)CC1)c1ccc(Br)o1	-6	·	-13	·	·	11	·
CCOC(=O)c1ccc(-c2c(-c3ccc4c(c3)OCO4)noc2-c2ccsc2)cc1F	0	·	-1	·	·	0	·
CCn1c2ccccc2c2cc(Nc3cc(C)nc4ncnn34)ccc21	94*	84*	75*	96*	86*	82*	72*	KLF5 confirm=82*;IEC-6 tox-2=72*
CCOc1cccc(/C=N/NC(=O)c2ccc3c(c2)OCCO3)c1O	11	·	65*	·	·	42	·	KLF5 confirm=93*;IEC-6 tox-2=-1
Cc1cccc(C(=O)NNC(=O)C23CC4CC(CC(C4)C2)C3)c1O	37*	·	-21	·	·	-15	5
COc1ccc(CCNc2nnc(Sc3nnnn3-c3ccccc3)s2)cc1OC	93*	93*	65*	94*	96*	120*	77*	KLF5 confirm=80*;IEC-6 tox-2=70*
Cc1ccc(C(=O)COC(=O)c2cn3ccccc3n2)cc1	5	1	-16	-13	4	-24	·
CCN(CC)CCOC(=O)CCc1cccc2ccccc12	-4	0	-27	26	1	10	·
O=C(NCc1ccccc1)C1=C[C@@H](c2csc3ccccc23)C[C@@H](OCCCCO)O1	30*	25*	70*	9	57*	95*	16	KLF5 confirm=61;IEC-6 tox-2=7
Cc1nc(N)nc(N)c1/C=C/C(C)(C)c1ccc(Cl)cc1	86*	98*	83*	70*	103*	125*	77*	KLF5 confirm=84*;IEC-6 tox-2=76*
Cc1ccc(Nc2nnc(C(C)(C)C)c(=O)n2N)cc1	-8	-1	-10	-12	5	16	·
COc1ccccc1-c1nnc2n1N=C(c1ccc(O)c(O)c1)CS2	1	95*	80*	95*	92*	97*	·	KLF5 confirm=92*;IEC-6 tox-2=14
COC(=O)C1=C(NC(=O)c2ccc(C)cc2)CCS1	-1	0	-34	5	4	-53	·
Cc1ccccc1NC(=O)c1cc(S(=O)(=O)N2CCOCC2)cn1C	-6	·	-12	·	·	-17	·
Cc1nn(-c2ccccc2)c(C)c1/C=N/NC(=O)c1cc(-c2cccs2)[nH]n1	72*	71*	82*	93*	73*	46	·	KLF5 confirm=77*;IEC-6 tox-2=69*
CC1=Nc2ccccc2/C1=C\c1sc(Nc2ccc(C)cc2)nc1O	79*	76*	66*	96*	75*	-5	54*	KLF5 confirm=85*;IEC-6 tox-2=58*
Cc1ccc(C=Nc2ccccc2C(N)=O)s1	81*	66*	63*	16	67*	-36	·	KLF5 confirm=60;IEC-6 tox-2=32*
O=C1OCC2=C1C(c1ccc(F)cc1)c1cc3c(cc1N2)OCO3 (stereo not given)	77*	59*	68*	95*	16	·	84*	KLF5 confirm=88*;IEC-6 tox-2=86*
COc1cccc(/C=C2\SC(=S)N(c3cccnc3)C2=O)c1OC	12	1	-23	-17	-3	31	·
O=c1c2ccccc2cnn1-c1nc2ccccc2[nH]1	54*	65*	105*	69*	65*	98*	60*	KLF5 confirm=100*;IEC-6 tox-2=52*

Screens: PubChem BioAssay, several laboratories
